Experimental findings from PubChem BioAssay (EPA / NIEHS) are described below.

Activity calls are given as the source filed them. The calls were made as follows: active = hit-call score of the fitted dose curve at least 0.9, where 1 is the maximum; inactive = score below 0.9.

Read-out in this experiment: Cytochrome P450 (CYP24A1), CYP24A1 (gene 1591)
The experiment in a line: LTEA_HepaRG_CYP24A1: Life Technologies and Expression Analysis (LTEA) Assay for Cytochrome P450 (CYP24A1) using HepaRG (AID 2283478). The conditions noted are these: mRNA level, 48 h; actives raise or lower the signal. The protocol: LTEA_HepaRG is a cell based, multiplexed-readout assay that uses HepaRG, a human liver cell line, with measurements taken at 48 hours after chemical dosing on a 96-well plate.LTEA_HepaRG_CYP24A1 is one of 102 assay component(s) measured in the LTEA HepaRG cell culture assay. It is a marker of NR mediated metabolism.Data from the assay component LTEA_HepaRG_CYP24A1 was analyzed into 1 endpoint. This assay endpoint, LTEA_HepaRG_CYP24A1, was analyzed with bidirectional fitting relative to DMSO as the negative control and baseline of activity. Using a type of inducible reporter, measures of mRNA induction for gain or loss-of-signal activity can be used to understand regulation of transcription factor activity. To generalize the intended target to other relatable targets, this assay endpoint is annotated to the cyp intended target family, where the subfamily is xenobiotic metabolism.
A total of 1060 chemcials from the ToxCast library were tested in eight-point concentration-response experiments. Cell culture and cytotoxicity assays were conducted at Thermo Fisher Scientific's Custom Services facility (Madison, WI). A single lot of human HepaRG cells (Thermo Fisher Scientific, Frederick, MD) was used for the cell culture experiments. 96-well format collagen type I coated plates of human HepaRG cells were prepared using established methods. Briefly, cryopreserved HepaRG cells were thawed, plated at a density of approximately 100,000 cells/well in HepaRG Thaw, Plate, and General Purpose media (HPRG770, Thermo Fisher Scientific), and incubated for 48 hours. 0.5% DMSO was selected as vehicle control to balance the requisite need of DMSO in HepaRG cultures to maintain differentiation (for example, baseline metabolism, proportions of hepatocytes vs. cholangiocytes), while enabling further hepatic receptor pathway activation (for example, PXR and CAR) in response to chemical exposure. 48 hours after plating, the culture medium was replaced with HepaRG Serum-Free Incudtion Media. Cells were exposed to each test chemical in duplicate and maintained in CO2 incubators for another 48 hours. Chemical plates were thawed to room temperature and 200x concentrations of treatment groups were prepared. 8-point conentration-reponse curves were made with the highest exposure at 100 uM, followed by half-log dilutions, all in 0.5% DMSO. Each test plate contained variouse controls, induction positive controls (1mM phenobarbital), cytotoxicity positive controls ([…] aflatoxin B1), vehicle controls (0.5% DMSO), and total lysis controls (0.5% DMSO). Cell morphology images were taken using an Essen IncuCyte FLR automated microscope, with six 96-well plates imaged in about 24 minutes. Images were captured and exported and JPEG files. Spent culture media was transfered to black-well plates for the LDH assay, and remaining media was sorted at -80 C for later use. Cells were treated with RLT buffer and frozen until shipped for gene expression analysis. Total RNA was isolated from the cell suspension in 75 uL of Buffer RLT (Qiagen, Germantown, MD 20874) by Quintiles/Expression Analysis (Durham, NC) using a custom isolation procedure. Total RNA from each plate well was transferred to a preamplification plate. Fluidigm's 96.96 Dynamic ArrayTM (Fluidigm, Amsterdam, the Netherlands) technology was used for gene expression analyses by quantitative reverse transcription polymerase chain reaction (qRT-PCR, performed by Quintiles/Expression Analysis, Durham, NC)89. Standard TaqManTM Assays (Applied Biosystems/ThermoFisher Scientific, Foster City, CA) were used to assess the expression of 93 genes selected based on their selectivity and sensitivity to important hepatic receptors known to be modulated by environmental chemicals; importance in human hepatocyte functionality; and hepatotoxicity. […]
Take `c1ccc2c(c1)-c1cccc3cccc-2c13`: the molecule was classed as inactive.

Turning to `CC(C)(O)c1cnn2c(-c3ccc(F)c(-c4c(F)cccc4C#N)c3)cnc2n1`, the outcome was inactive.

In the case of `OCCOCCO`, the call was inactive.

Take `[Cl-].[Cl-].[Hg+2]`: the molecule was classed as inactive.

Take `c1ccc(C2CO2)cc1` (stereo not given): the molecule was called inactive.

Take `Cc1cccc(N)c1N`: the call was inactive.

Take `Cn1cc(-c2ccccc2)c(=O)c(-c2cccc(C(F)(F)F)c2)c1`: the call was inactive.

With `COC(=O)c1ccccc1N`, the result was inactive.

For the molecule `Nc1ccc(N=Nc2ccccc2)cc1`, the molecule was called inactive.

In the case of `N#CC(Br)Br`, the result was inactive.

In the case of `CCC12COCN1COC2`, the molecule was classed as inactive.

Regarding `CN(C)c1ccc(C(=O)c2ccc(N(C)C)cc2)cc1`, the call was inactive.

Turning to `CNC(=O)Oc1cccc2c1OC(C)(C)C2`, the result was inactive.

Take `Nc1ccc(Oc2ccc(N)cc2)cc1`: the molecule was called inactive.

Consider `ClCCOCCCl`, for which the result was inactive.

Consider `O=P(OCCCl)(OCCCl)OCCCl`, for which the molecule was classed as inactive.

Consider `Nc1ccc([N+](=O)[O-])cc1`, for which the call was inactive.

Take `c1ccc2c(c1)oc1ccccc12`: the outcome was inactive.

Take `CC(C)(C)OOC(=O)c1ccccc1`: the molecule was called inactive.

Turning to `CCCCCCCCCCCCCN1CC(C)OC(C)C1` (stereo not given), the result was inactive.

Take `Clc1ccc(C(c2ccc(Cl)cc2)C(Cl)(Cl)Cl)cc1`: the result was inactive.

With `CC(C)(C)OOC(C)(C)CCC(C)(C)OOC(C)(C)C`, the result was inactive.

Regarding `O=C(O)C1C2CCC(O2)C1C(=O)O` (stereo not given), the result was inactive.

Regarding `CC(C)(C)C(O)(CCc1ccc(Cl)cc1)Cn1cncn1` (stereo not given), the call was inactive.

Regarding `CCC(C)c1ccc(O)cc1` (stereo not given), the result was inactive.

Regarding `CC(C)COC(=O)c1ccccc1C(=O)OCC(C)C`, the result was inactive.

In the case of `O=C1CCCO1`, the call was inactive.

For `[O-][Cl+]O`, the molecule was called inactive.

In the case of `CN(C)[C@@H]1C(=O)C(C(N)=O)=C(O)[C@@]2(O)C(=O)C3=C(O)c4c(O)cccc4[C@@](C)(O)[C@H]3C[C@@H]12`, the molecule was called inactive.

`COC(=O)Nc1nc2ccccc2[nH]1`: the molecule was called inactive.

In the case of `C[N+](C)(C)CC1CO1` (stereo not given), the call was inactive.

For the molecule `Cc1ccc(N=C=O)cc1N=C=O`, the outcome was inactive.

As to `Cc1cc(N=Nc2ccccc2C)ccc1N`, the molecule was called inactive.

For the molecule `O=C(N[C@H](c1ccccc1)[C@@H]1CN2CCC1CC2)c1c(Cl)ccc(C(F)(F)F)c1Cl`, the result was inactive.

On to `Clc1ccc(C(c2ccc(Cl)cc2)C(Cl)Cl)cc1`, for which the molecule was classed as inactive.

In the case of `CCCSC(=O)N(CCC)CCC`, the molecule was called inactive.

With `CO[C@@H]1[C@H](OC(=O)NC(=O)CCl)CC[C@]2(CO2)[C@H]1[C@@]1(C)O[C@@H]1CC=C(C)C`, the molecule was called inactive.

Turning to `c1ccc(NNc2ccccc2)cc1`, the result was inactive.

In the case of `Brc1ccc(Oc2ccccc2)cc1`, the outcome was inactive.

Take `CCNS(=O)(=O)C(F)(F)C(F)(F)C(F)(F)C(F)(F)C(F)(F)C(F)(F)C(F)(F)C(F)(F)F`: the outcome was inactive.
